An excerpt weighted towards active compounds, which were near 7.3% of everything screened.
HCMV inh – qHTS Assay for inhibitors of the human cytomegalovirus (HCMV); AID 1259415, 2018; HFF cells, HCMV-luciferase reporter, 72 h; active compounds read low; activity change, negative = inhibition, % at 57.5 µM; actives 4.5% (n = 410,000); in the data active = activity change below about -60%; inconclusive = no clear call, values can overlap the other calls; inactive = above about -39%
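Steps: HFFs plated, 16 h 37C; compounds added; HCMV-luciferase added to MOI 1 PFU/cell; 72 h 37C; OneGlo reagent, 5 min room temperature; luminescence read, normalized to controls.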
VACV Venus inh – qHTS for Stage-Specific Inhibitors of Vaccinia Orthopoxvirus: Venus Reporter Primary qHTS; Vaccinia virus Venus reporter expression, fluorescence; Potency, µM (doses to about 36.5 µM), actives largely listed as inhibitors; actives 0.46% (n = 330,000); calls by dose curve; tested in A549 cells; also: nearly all actives have a fitted effect of over 30% in size
HCV inh – qHTS Assay for Inhibitors of Hepatitis C Virus (HCV); Huh7.5.1 HCVcc-Cre infection, luciferase reporter, 44 h; Potency, µM (titrated, usually from 41.8 µM), usual class: inhibitors; actives 3.4% (n = 340,000); active = well fitted inhibition curve with a large enough effect; inconclusive = small, poorly fitted or top-dose-only effect, or another doubt; inactive = no such curve, though single readings can be large or run the other way
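Cells seeded at 1,000/well and cultured 4 h, then compounds added followed by HCVcc-Cre virus (~0.5 moi). After 44 h further culture, luciferase substrate was added, plates held 15 min at room temperature, and luminescence read for 15 sec.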
Vaccinia mCherry – qHTS for Stage-Specific Inhibitors of Vaccinia Orthopoxvirus: mCherry Reporter Primary qHTS | Potency, µM (titrated, usually from 36.5 µM), actives largely listed as inhibitors | Vaccinia virus mCherry reporter infection, fluorescence | actives 0.63% (n = 310,000) | AID 720579, 2013; calls by dose curve; tested in A549 cells; also: nearly all actives have a fitted effect of over 35% in size
FMDV antiviral – High Throughput Screening for Foot and Mouth Disease Virus Antivirals; FMDV antiviral cell-based qHTS; Potency, µM (titrated, usually from 57.9 µM), hits mostly inhibitors; actives 1.2% (n = 410,000); calls by dose curve; tested in HEK293T cells; also: read-out not given here; nearly all actives have a fitted effect of over 45% in size
Each line names hits and unclear results; the compound was inactive in the other large screens.

C[C@@H](NCCCn1cnc2c(OCc3ccccc3)ncnc21)c1cccc2ccccc12	VACV Venus inh inconclusive, HCV inh inconclusive, Vaccinia mCherry inconclusive
CC1(Cc2ccccc2OC(F)(F)F)C(=O)Nc2ccc(-c3ccsc3)cc21 (stereo unspecified)	HCMV inh -75.5 (no result: HCV inh)
COC(=O)Cc1ccc(NC(=O)c2ccc3c(c2)C(=O)N(Cc2cccnc2)C3=O)cc1	FMDV antiviral inconclusive
COc1cc2c(cc1NC(=O)CSc1nc3ccccc3[nH]1)oc1ccccc12	HCMV inh inconclusive, HCV inh 8.91µM, Vaccinia mCherry inconclusive
COc1ccc(OC)c(NC(=O)CSc2ncnc3c2cnn3-c2ccccc2Cl)c1	HCV inh 0.89µM, FMDV antiviral 7.9µM (no result: HCMV inh, VACV Venus inh, Vaccinia mCherry)
COc1ccc2nc3sc(C(=O)Nc4cc(Cl)c(OC)cc4OC)cc3cc2c1	VACV Venus inh inconclusive, Vaccinia mCherry inconclusive (no result: HCV inh)
Cc1ccccc1N1CC(c2nc3ccccc3n2Cc2ccc(Br)cc2)CC1=O (stereo unspecified)	HCMV inh -77.7 (no result: HCV inh)
CCN(CC)C(=O)c1cccc(-c2csc(C(C)(O)c3ccncc3)n2)c1 (stereo unspecified)	FMDV antiviral 25.1µM (no result: HCV inh)
CCOC(=O)C1=CCN(S(=O)(=O)c2ccc(Cl)cc2)C1c1cccc(Br)c1 (stereo unspecified)	none (no result: VACV Venus inh, HCV inh, Vaccinia mCherry, FMDV antiviral)
COc1cc(NC(=O)c2ccc(C)cc2)ccc1NC(=O)c1cc2ccccc2o1	none
CCc1ccc(C(=O)c2cn(CC(=O)Nc3cc(F)ccc3F)c3nc(C)ccc3c2=O)cc1	none (no result: HCV inh)
Cc1ccc(C)c(C(=O)OCC(=O)Nc2cccc(S(=O)(=O)N3CCCCC3)c2)c1	HCMV inh inconclusive, HCV inh 10µM, FMDV antiviral inconclusive (no result: VACV Venus inh, Vaccinia mCherry)
COc1ccc(CNC(=O)CCC2N=C3c4ccccc4N=C(SCC(=O)NCCc4ccc(OC)c(OC)c4)N3C2=O)cc1 (stereo unspecified)	none (no result: HCV inh)
Cc1cc(C)c(C(=O)/C=C/c2cccc3ccccc23)c(=O)[nH]1	HCMV inh -104, VACV Venus inh 8.9µM, HCV inh 11µM, Vaccinia mCherry 5µM, FMDV antiviral inconclusive
COc1cccc([C@@H]2Oc3ccc(OC)cc3C(=O)[C@H]2O)c1	VACV Venus inh inconclusive, HCV inh inconclusive, Vaccinia mCherry inconclusive (no result: HCMV inh)
CCCCCc1ccc(OCCCC[n+]2cccc(C)c2)c(CCCCC)c1	HCMV inh -102, VACV Venus inh inconclusive, HCV inh inconclusive, Vaccinia mCherry inconclusive, FMDV antiviral inconclusive
Cc1cc(C(=O)CC#N)c(C)n1-c1ccc(OC(F)F)cc1	HCV inh inconclusive, FMDV antiviral inconclusive
Cc1ccc2c(c1)C(c1ccc(F)cc1)N(C(=O)c1ccc(S(=O)(=O)N3CCCCC3)cc1)CC(=O)N2 (stereo unspecified)	Vaccinia mCherry inconclusive (no result: HCV inh)
CCC1CN(CCNC(=O)c2cc(C)nn2CC)Cc2cc(OC)ccc2O1 (stereo unspecified)	none (no result: HCMV inh, HCV inh)
COc1ccc(NC(=O)c2ccc(Cl)c(S(=O)(=O)N3CCc4ccccc4C3)c2)cn1	HCMV inh -103.6, HCV inh 11.2µM, FMDV antiviral 20µM (no result: VACV Venus inh, Vaccinia mCherry)
COc1cc(NC(=O)c2ccccc2Cl)ccc1NC(=O)c1ccco1	VACV Venus inh inconclusive, Vaccinia mCherry 14µM
COc1cc(/C=C/C(=O)c2c(O)ccc3c(C)cc(=O)oc23)ccc1O	HCMV inh -92, VACV Venus inh inconclusive, FMDV antiviral inconclusive
CCc1cccc(C)c1NC(=S)N(CCOC)C(C)c1ccco1 (stereo unspecified)	HCMV inh -66
Cc1cc(=O)[nH]c2nnc(SCc3c(F)cccc3Cl)n12	none (no result: HCV inh)
CC(C(=O)NCCc1ccc(Cl)cc1)n1c(=O)c2cccn2c2cccnc21 (stereo unspecified)	HCV inh 11.2µM (no result: VACV Venus inh, Vaccinia mCherry)
COc1ccccc1NC(=O)C1=C(C)Nc2c(C(=O)Nc3cccc(C)c3)cnn2C1c1ccccc1Cl (stereo unspecified)	none (no result: HCV inh)
COc1ccc(Nc2nnc(-c3ccc(C)c(S(=O)(=O)NCc4nc5ccccc5[nH]4)c3)c3ccccc23)cc1	HCMV inh -95, VACV Venus inh inconclusive, Vaccinia mCherry inconclusive (no result: HCV inh)
Cc1ccc(CN(Cc2ccco2)C(=O)c2ccccc2Cl)o1	none (no result: HCV inh)
O=C(O)COc1ccc2c3c(c(=O)oc2c1)CCCC3	HCMV inh -79.8
CCc1ccc(Sc2cc(C(=O)O)c3ccccc3n2)cc1	none (no result: HCV inh)
CCOc1c2c(c(-c3ccc4c(c3)OCO4)c3cc(OC)c(OC)cc13)C(=O)OC2	VACV Venus inh 4µM, Vaccinia mCherry inconclusive (no result: HCMV inh, HCV inh, FMDV antiviral)
COC(=O)C1(Cc2cc(-c3ccc([N+](=O)[O-])cc3)no2)CCN(C(=O)OC(C)(C)C)CC1	HCV inh inconclusive
O=[N+]([O-])c1cc2c(cc1/C=N/n1c(-c3ccccc3)n[nH]c1=S)OCO2	HCMV inh -100
O=C(Cc1ccc(OCCC2CCCCC2)cc1)NO	Vaccinia mCherry inconclusive (no result: HCMV inh, HCV inh, FMDV antiviral)
O=C(O)/C=C/c1ccc2ccccc2c1	none (no result: HCMV inh, HCV inh, FMDV antiviral)
CC1(Cc2cc(Cl)ccc2C(F)(F)F)C(=O)Nc2ccc(OC(F)(F)F)cc21 (stereo unspecified)	FMDV antiviral inconclusive (no result: HCMV inh, HCV inh)
COc1ccc(-n2nc(C(=O)Nc3nc4ccc(OC)cc4s3)c3ccccc3c2=O)c(OC)c1	none (no result: HCMV inh, VACV Venus inh, Vaccinia mCherry, FMDV antiviral)
COc1cc(C(=O)Nc2c(C(=O)Nc3ccccc3F)oc3ccccc23)cc(OC)c1OC	none (no result: HCV inh)
CCCCOc1ccc(C)cc1CN(CCO)CCO	none (no result: FMDV antiviral)
COc1ccc2c(c1)C(=O)[C@@H](O)[C@H](c1ccc(OC)c(Br)c1)O2	VACV Venus inh inconclusive, Vaccinia mCherry 4µM (no result: HCMV inh)
Cc1sc2ncnc(NCC3COc4ccccc4O3)c2c1C (stereo unspecified)	HCMV inh -78.9, HCV inh inconclusive, FMDV antiviral inconclusive
Cc1cc(Cl)ccc1NC(=O)CCC(=O)N/N=C/c1cccnc1	HCMV inh -68
CC(C)CC(=O)NCC(c1ccc2c(c1)OCO2)N1CCN(c2ccccc2F)CC1 (stereo unspecified)	none (no result: HCV inh)
Cc1ccc(C(=O)N2CCc3cc(CNC(=O)c4ccnn4C)ccc32)cc1	HCMV inh -70, VACV Venus inh inconclusive, FMDV antiviral inconclusive (no result: HCV inh)
Cc1c(C(=O)NCc2cccc(Br)c2)oc2ccc3c(c12)C(=O)CC(C)(C)O3	none (no result: HCV inh)
C[C@H]1[C@H](C)CC[C@]2(C(=O)O)CC[C@]3(C)C(=CC[C@@H]4[C@@]5(C)CC[C@H](O)C(C)(C)[C@@H]5CC[C@]43C)[C@H]12	HCV inh 0.316µM
COc1ccc(CC(N)c2csc(NC(=O)Nc3cccc(C(F)(F)F)c3)n2)cc1 (stereo unspecified)	VACV Venus inh 14.1µM, Vaccinia mCherry inconclusive (no result: HCV inh)
Cc1noc(C)c1COc1ccccc1C(=O)N1CCN(S(=O)(=O)c2ccccc2Br)CC1	HCMV inh -86, HCV inh inconclusive, FMDV antiviral inconclusive (no result: VACV Venus inh, Vaccinia mCherry)
CCn1c(-c2ccccc2F)nc2cc(C(=O)NC(c3ccccn3)C(F)(F)F)cc(NC(C)=O)c21 (stereo unspecified)	none (no result: HCMV inh, HCV inh)
CCN(CCCN(C)C)c1ccc(/C=C/c2ccnc3ccccc23)cc1	none (no result: HCMV inh, HCV inh, FMDV antiviral)

Screening results as filed in PubChem BioAssay.
